Assay [1] can be described thus: NCI Yeast Anticancer Drug Screen. Data for the rad50 strain (AID 155).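 Note: 0% = growth of vehicle-only cultures of the same strain.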 Particulars: S. cerevisiae rad50 strain growth inhibition; at 50.0 µM; stronger effect = higher value. The method, boiled down: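 Genetically altered yeast (DNA repair pathway); compound treatment; growth inhibition vs vehicle ctrl.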
Assay [2] in a line: NCI Yeast Anticancer Drug Screen. Data for the mec2-1 strain (AID 157). The following applies: S. cerevisiae mec2-1 strain, at 50.0 µM, stronger effect = higher value. The method, boiled down: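 Vehicle-treated cultures served as reference for growth inhibition of compound-exposed mec2-1 yeast.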
The nature of assay [3]: NCI Yeast Anticancer Drug Screen. Data for the sgs1 mgt1 strain (AID 161).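 Note: 0% = growth of cultures given vehicle only.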 Particulars: S. cerevisiae sgs1 mgt1 strain, at 50.0 µM, stronger effect = higher value. The method, boiled down: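 Mutant yeast exposed to compound; growth scored against vehicle-only wells.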
Assay [4] can be described thus: NCI Yeast Anticancer Drug Screen. Data for the cln2 rad14 strain (AID 165).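 Note: 0% = growth equal to vehicle treated cultures.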 Particulars: S. cerevisiae cln2 rad14 strain, at 50.0 µM, stronger effect = higher value. Put shortly:
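Each compound was tested on cln2 rad14 yeast. Inhibition of growth was calculated against vehicle-exposed controls.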

Assay [5] can be described thus: NCI Yeast Anticancer Drug Screen. Data for the bub3 strain (AID 167). The following applies: S. cerevisiae bub3 mutant strain, at 50.0 µM, stronger effect = higher value. The method, boiled down: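 Yeast carrying a defined mutation is treated with each compound, and growth is compared with that of vehicle-exposed cells to give inhibition.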
Assay [6] can be described thus: NCI Yeast Anticancer Drug Screen. Data for the mlh1 rad18 strain (AID 175). The following applies: S. cerevisiae mlh1 rad18 strain growth inhibition; at 50.0 µM; stronger effect = higher value. The method, boiled down:
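Vehicle-treated cultures served as the reference for growth inhibition in a yeast strain carrying DNA damage repair alterations exposed to each compound.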

About 79,000 compounds went through this panel and 15% of them were active in at least one assay; those are over-represented in the sample as a whole. Values without a mark were called inactive. Activity calls are given as the source filed them. Cut-off read from the data, not from the text of the source: active = growth inhibition above about 70%; inactive = the rest.

With `Nc1nc(SC2CCCCC2)nc2c1ncn2C1OC(CO)C(O)C1O` (stereo not given), the growth inhibition in assay [1] was -49.5%; in assay [2] it was -33%; in assay [3], -8.15%; in assay [4], 0.7%; in assay [5] it was -4.75%; in assay [6], -13.7%.

For `COC1=C(O)C(=O)N(C)C(=O)C1`, the growth inhibition in assay [1] is 20.4%; in assay [2], 9.35%; in assay [3], 29.2%; in assay [4], 0.75%; in assay [5], -14.7%; in assay [6], 10.8%.

Take `CCOC(=O)C1=C(NC(C)=O)Sc2ccccc2C1`: the growth inhibition in assay [1] is 27.9%; in assay [2] it was 6.6%; in assay [3] it was 1.8%; in assay [4] it was -19.3%; in assay [5], 2.45%; in assay [6] it was 25%.

In the case of `C=CCNC(=O)N(CCC)CCCC(NC(C)=O)C(=O)NCc1ccccc1` (stereo not given), the growth inhibition in assay [1] is -9.75%; in assay [2], -27.5%; in assay [3], -14.8%; in assay [4], 10.4%; in assay [5] it was -17.1%; in assay [6], -9.7%.

For `O=C1S/C(=C2\C(=O)N(CN3CCCCC3)c3ccccc32)C(=O)N1CN1CCCCC1`, the growth inhibition in assay [1] was 26.6%; in assay [2], -13.1%; in assay [3], -3.85%; in assay [4] it was 4.65%; in assay [5], -1.1%; in assay [6], 31.1%.

Regarding `CCOC(=O)C(/C=N\C(=S)Nc1ccc(OCC)cc1)=C(/O)c1ccccc1`, the growth inhibition in assay [1] was -49.1%; in assay [2], -52.6%; in assay [3], -26.6%; in assay [4], -14.8%; in assay [5] it was -30.2%; in assay [6], 6.5%.

`CC(C)(C)NC(=O)Oc1ccc(Br)cc1Br`: the growth inhibition is -1.5% in assay [1]; 14.4% in assay [2]; 18.6% in assay [3]; -14.2% in assay [4]; 9.75% in assay [5]; 21.2% in assay [6].

For `C=C1C(=O)OC2CC(=C)C3CC=C(C)C3CC12` (stereo not given), the growth inhibition was 41.8% in assay [1]; 21.5% in assay [2]; 19% in assay [3]; 41.6% in assay [4]; 25.8% in assay [5]; 44.1% in assay [6].

On to `CCOC(=O)N(C)C(=C(F)F)C(F)(F)F`, for which the growth inhibition in assay [1] was 9.1%; in assay [2] it was -0.1%; in assay [3], 10.8%; in assay [4], 33.6%; in assay [5], 12.4%; in assay [6], -26.1%.

Take `CC(=O)c1ccc(O)c(C)c1`: the growth inhibition in assay [1] is -9.3%; in assay [2], -8.9%; in assay [3], -6.55%; in assay [4] it was 5.5%; in assay [5], -8.1%; in assay [6], -0.2%.

Take `CCc1c(NCCO)c(C(=O)NCCO)c2nc3ccccc3n2c1NCCO`: the growth inhibition in assay [1] was 2.2%; in assay [2], 9.65%; in assay [3], -3.1%; in assay [4], -14.1%; in assay [5], -7.3%; in assay [6], 11.8%.

With `CCOC(=O)CCC(NC(=O)c1ccc(Nc2nc3ccccc3nc2C(=O)OCC)cc1)C(=O)OCC` (stereo not given), the growth inhibition in assay [1] was 11.8%; in assay [2] it was 2.55%; in assay [3], 9.1%; in assay [4] it was 15.4%; in assay [5], 25.8%; in assay [6], 19.1%.

With `Cc1ccc(S(=O)(=O)N(CC(O)c2ccccc2)CC(O)c2ccccc2)cc1` (stereo not given), the growth inhibition is -3.95% in assay [1]; -1.7% in assay [2]; -18.2% in assay [3]; 3.5% in assay [4]; 3.95% in assay [5]; -8% in assay [6].

In the case of `CN(C=O)C(C(=O)Nc1cccc2c(OC(=O)C(N(C)C=O)(N(C)C=O)N(C)C=O)c(N=Nc3ccc(S(=O)(=O)Nc4nccs4)cc3)cc(N=Nc3ccc(S(=O)(=O)Nc4nccs4)cc3)c12)(N(C)C=O)N(C)C=O` (tested in a mixture with another compound), the growth inhibition in assay [1] is 60.1%; in assay [2] it was 6.25%; in assay [3], -6.25%; in assay [4] it was -6.5%; in assay [5] it was 16.9%; in assay [6], 35.6%.

In the case of `Cc1ccc(-n2cc(-c3ccc(Cl)cc3)c3c(NNC(=S)NCc4ccccc4)ncnc32)cc1`, the growth inhibition in assay [1] is 30.9%; in assay [2] it was 35%; in assay [3], 52.5%; in assay [4] it was 32.4%; in assay [5], 40.7%; in assay [6], 11.1%.

`S=C(Nc1ccccc1)Nc1ccccn1`: the growth inhibition in assay [1] was 10.1%; in assay [2], -29.6%; in assay [3], 4.05%; in assay [4], -30.8%; in assay [5], -4.35%; in assay [6], 4.25%.

As for `O=C(c1cccc(C(=O)N2CCCC2)n1)N1CCCC1`, the growth inhibition in assay [1] is -11.4%; in assay [2], -13.2%; in assay [3], -1.7%; in assay [4] it was -25.6%; in assay [5] it was -15.5%; in assay [6], -18.8%.

Regarding `COCCOCOC(C)(C)[C@H](CCO)O[Si](c1ccccc1)(c1ccccc1)C(C)(C)C`, the growth inhibition in assay [1] is 91.9% (active); in assay [2] it was 96.5% (active); in assay [3] it was 37.6%; in assay [4], 91.6% (active); in assay [5] it was 91.4% (active); in assay [6] it was 95.8% (active).

Take `COc1cc([N+](=O)[O-])ccc1N=Cc1cccs1`: the growth inhibition is 19.4% in assay [1]; 22.8% in assay [2]; 34% in assay [3]; 0.25% in assay [4]; 18.3% in assay [5]; 27.9% in assay [6].

Take `O=C1c2ccccc2-c2c1c1ccccc1c(=O)n2Cc1ccccc1`: the growth inhibition in assay [1] was 6.1%; in assay [2] it was -14.2%; in assay [3] it was 2.85%; in assay [4], 8.05%; in assay [5] it was -16.9%; in assay [6], -63.8%.

The values above are taken from PubChem BioAssay (NCI).
